# From ChEMBL document CHEMBL4513216, “Probing the Open Global Health Chemical Diversity Library for Multistage-Active Starting Points for Next-Generation Antimalarials” (ACS Infect Dis, 2020)
# The campaign covered roughly 69,000 compounds. About 8,600 (12%) showed an effect of 50% or more. This is one part of a sample in which strong results are shown more often than they occur.
# System: Plasmodium berghei
# Assay: Screen against P. berghei liver stage (PbLuc), transformed with Luciferase, at 10uM
# Type: functional, HepG2
# Conditions: tested at 10 uM
row,Structure (SMILES),INHIBITION [%]
1,FC(F)(F)CCc1ccnc(N2CCN(CCc3ccncc3)CC2)n1,66.1
2,CN1CCN(c2ccnc3c(F)cc(Br)cc23)CC1,62.8
3,Cc1ccc(C(=O)NC2CCN(Cc3noc(C(C)C)n3)CC2)s1,7.44
4,COCCN1CCC(NC(=O)C/C=C/c2ccc(C(C)C)cc2)CC1,61.1
5,Cc1noc(C)c1C(=O)N1CCC(c2cc3cnccc3[nH]2)CC1,13.335
6,COc1cccc(S(=O)(=O)CCN2CCN(CCO)CC2)c1,8.24
7,COc1ccc(C(C)NC(=O)N2CCNC(=O)CC2)cc1F (stereo not drawn),74.8
8,O=C1[C@H]2CN(Cc3ccncc3)C[C@H]2CN1c1cncnc1,32.8
9,CC(=O)Nc1cc(C2CC2)nn1-c1nc(C)c(C)c(=O)[nH]1,72.4
10,COCC(=O)N1CCC2(CC1)CC(OC)CO2 (stereo not drawn),70.4
11,O=C1CC2(CCN(Cc3ccoc3)C2)CN1c1cncnc1 (stereo not drawn),43.9
12,CC(C)COC(C)C(=O)NCc1ccccc1Cn1ccnc1 (stereo not drawn),32.3
13,CCC(=O)N1CCC(Cc2cc(Nc3ncccn3)ncn2)CC1,49.6
14,O=C(c1ccc2c(c1)OCO2)N1CCC(Nc2cccnn2)CC1,31.9
15,CCN(Cc1ccncc1)C(=O)C(C)n1ccnc1C(C)C (stereo not drawn),10.3
16,O=c1c2cc3c(cc2nnn1Cc1ccccc1)OCCO3,15.1
17,COCCN1CCCC2(CCN(c3nccnc3N(C)C)C2)C1=O (stereo not drawn),-52.2
18,Cc1ncc2c(n1)CCN(CCCc1nc3ccccc3o1)C2,-65.2
19,CO[C@@H]1CCN(Cc2c(C)noc2C)[C@@H]2CN(Cc3ccco3)C[C@@H]21,35.5
20,O=C(NCC1CC1)[C@H]1CC[C@@H]2[C@@H](CCN2Cc2nccs2)O1,46.1
21,CCS(=O)(=O)N1CCC2(CCN(Cc3ccc(C)o3)C2)C1 (stereo not drawn),13.1
22,CCN(Cc1noc(C2CCC2)n1)C(=O)c1cn2ccsc2n1,30
23,NC(=O)CC1CCN(C(=O)NCCc2ccc(Cl)s2)CC1,-17.6

row,Structure (SMILES),INHIBITION [%]
1,CCc1nc(C2CCCN2C(=O)c2cnc3n[nH]c(C)c3c2)no1 (stereo not drawn),27
2,Cc1ccc(-c2nc(CN(Cc3ccco3)C3CCS(=O)(=O)C3)cs2)o1 (stereo not drawn),62.8
3,NC(=O)NC(=O)CCn1ccc(-c2ccc(F)cc2)n1,16.2
4,CN(C)Cc1nn(C)c2c1CCN(C(=O)c1cnccn1)C2,-43.1
5,Cc1ccc(N2CCCC(NCc3c(C)noc3C)C2)nn1 (stereo not drawn),-89
6,OCC(O)CSCc1ccc(Cl)cc1Cl (stereo not drawn),53.9
7,NC(=O)C1(CCCc2cccnc2)CCCN(c2ncccn2)C1 (stereo not drawn),0.932
8,Cc1noc(C)c1S(=O)(=O)N1CCC(Oc2ccccn2)CC1,45.7
9,Cc1ncc(-c2ccnc(SCCN(C)C)n2)c(-c2ccco2)n1,70.8
10,CO[C@@]1(C)C[C@@H](O)C12CCN(C(=O)C1(c3ccccc3F)CC1)CC2,32.5
11,Cn1ccnc1SCCNc1cc(N2CCOCC2)ncn1,-7.85
12,Cn1cnc2c1C(COCC1CC1)CN(C(=O)c1cscn1)C2 (stereo not drawn),58.8
13,Cc1n[nH]c(C)c1CCCNCc1cn(CCC(N)=O)c2ccccc12,66.7
14,CCn1ccnc1CN1CCN(C(C)C(=O)NC2CCCC2)CC1 (stereo not drawn),36.85
15,OC(CN(Cc1ccccc1)Cc1ccccn1)c1cccs1 (stereo not drawn),55.9
16,Cc1cc(CN2CCC(c3cc(Cc4ccccc4)n[nH]3)CC2)[nH]n1,30.9
17,c1csc(CN2CCO[C@@H]3CN(C4CCOCC4)C[C@@H]3C2)c1,64.4
18,COC[C@]1(O)CCN(C(=O)c2cccc(CN(C)C)c2)CC1(C)C,54.7
19,CNC(=O)C1(c2cnccn2)CCCN1C(=O)c1cccc(F)c1 (stereo not drawn),1.5
20,CCS(=O)(=O)N1CC[C@]2(C[C@@H](OCC3CC3)CO2)C1,15.1
21,O=C(NCCCN1CCOCC1)Nc1cnc2cc(Cl)ccc2c1O,35.8
22,Cc1ccnc(N2Cc3cnn(Cc4ccc(F)cc4)c3C2)n1,39.1
23,O=C(C1CCCOC1)N1CCN(CC(F)(F)F)c2ccccc21 (stereo not drawn),11.3

row,Structure (SMILES),INHIBITION [%]
1,CCC1CN(c2ncnc3nc[nH]c23)CCO1 (stereo not drawn),-2.03
2,c1ccc(-n2ccc(CN3CCCC3Cn3cncn3)n2)cc1 (stereo not drawn),9.64
3,Cc1ncoc1C(=O)N1C[C@H]2CCC[C@@]2(COCC2CCOCC2)C1,44.4
4,Cc1cc(NCc2cn(C)nc2-c2cccnc2)n(C)n1,-17.1
5,CCC1C(=O)NCCN1c1ccnc(C(C)(C)C)n1 (stereo not drawn),26.8
6,CC(C)n1cnnc1CNC(=O)c1cnn(Cc2ccccc2)c1,-24.4
7,Cc1ccccc1N1CCCN(C(=O)c2cn(C)c3ccccc23)CC1,-2.13
8,COCCC1(C(=O)O)CCCN(C(=O)c2cnc3c(c2)CCCC3)C1 (stereo not drawn),47.1
9,Cc1cc(NC(=O)c2ccc(F)cc2Br)n(C)n1,-18.5
10,Cc1occc1C(=O)N1CCC2(CC1)CN(Cc1nccs1)CCO2,30.3
11,CCOCCC(=O)N1CCCC(c2ncc[nH]2)C1 (stereo not drawn),48.1
12,CCOC(=O)CN(C)C1CCc2ccccc21 (stereo not drawn),34.7
13,Cc1ccc(-c2nc(CC(=O)NCC(C)N3CCOCC3)cs2)o1 (stereo not drawn),67.5
14,CC(=O)NCC(=O)N1CCC2(CC1)NC(=O)CC2c1cccnc1 (stereo not drawn),34.6
15,Cc1nc(C)n(CC2CCCN(c3ccnc(-c4ccccc4)n3)C2)n1 (stereo not drawn),26.6
16,Cc1cccc(C(=O)N2CCN(c3ccc(-n4cccc4)nn3)CC2)c1,51.5
17,CN(C)Cc1cnc2n1CCN(Cc1ccsc1)CC2,16.8
18,Cc1ccc(CN2CC3(CCN(S(=O)(=O)c4ccccc4)C3)C2)o1,12.4
19,CC(=O)N1CCN(CCOc2ccc(F)cc2)CC(C(N)=O)C1 (stereo not drawn),12.3
20,COc1cccc(S(=O)(=O)NC2CNC(=O)C2)c1 (stereo not drawn),-12.2
21,O=c1n(Cc2cccc(F)c2)nc2ncccn12,-31.7
22,CC(=O)Nc1cccc2c1ccn2CC(=O)NC(C)C,22
23,CN(C)CCNC(=O)Cn1cnc2cc(NC(=O)C3CC3)ccc21,4.48

row,Structure (SMILES),INHIBITION [%]
1,Cn1cncc1C(=O)N1CCCC(c2ccn[nH]2)C1 (stereo not drawn),-35.9
2,COCC(=O)Nc1ccc(N2CCC(OC)CC2)c(C(F)(F)F)c1,30.3
3,O=C(CCCn1ccnc1)N1CCC2(CC1)[C@H](O)C[C@@H]2OCCO,18
4,c1ccc(CN2CCc3ncnc(-c4ccncc4)c3CC2)nc1,46.2
5,CC(C)(C)n1ncc2c1NC(=O)CC2c1ccc(C(=O)O)cc1 (stereo not drawn),-12.2
6,Cc1cc(NC(=O)CN2CCc3cnc(C(C)C)nc3C2)on1,-0.113
7,CN1C(=O)CC(C(=O)O)C12CCN(c1ccc3c(n1)CCCC3)CC2 (stereo not drawn),-11.7
8,Cc1cn2c(=O)c(-c3ccnc(N4CCC[C@@H]4CO)n3)cnc2s1,4.08
9,Cc1noc(C)c1CC(=O)N1CCN(Cc2cscn2)CC1,27.94
10,CC(C)c1ncc2c(n1)CN(c1ncnc3[nH]ccc13)CC2,63.4
11,Fc1ccc(C2(CNC3=NCCN3)CCCC2)cc1,27.6
12,CC(C)(C)NC(=O)CNc1ncc(Br)cn1,28.8
13,CCC1CN(C(=O)c2ncccc2O)CCC(=O)N1Cc1ccccc1 (stereo not drawn),7.43
14,CC(c1ccncc1)N(CCN(C)C)C(=O)Nc1ccc(Cl)c(Cl)c1 (stereo not drawn),-32.1
15,CN(C)CC1CN(C(=O)Cc2ccccc2)Cc2nccn2C1 (stereo not drawn),31.6
16,CNC(=O)CC1CCN(Cc2nc(-c3cccc(Cl)c3)oc2C)CC1,13.5
17,CCc1nc(CN(C)C2CCN(Cc3ccc(Cl)s3)C2)no1 (stereo not drawn),36.4
18,Cc1cccc2c1nc1n2[C@@H](CNC(=O)c2ccccn2)COC1,37.4
19,CC(C)NC(=O)NC[C@H]1OC[C@@H](NCc2cccs2)[C@@H]1O,-13.4
20,Cc1cnc2c(S(=O)(=O)NC3CCS(=O)(=O)C3)cccc2c1 (stereo not drawn),10
21,COC(=O)c1ccc(N2CCN(C(=O)c3ccc(=O)n(C)c3)CC2)cc1,36.9
22,CC(NCc1cnc(N2CCN(C)CC2)nc1)c1ccc(F)cc1 (stereo not drawn),26.5
23,COc1ccc2c(C)c(C(=O)NC3CCN(S(C)(=O)=O)CC3)oc2c1,-112

row,Structure (SMILES),INHIBITION [%]
1,CS(=O)(=O)N1CC[C@H]2O[C@H](C(=O)NCCc3ccccn3)CC[C@H]21,54.7
2,c1cncc(CCc2nc(C3CC3)nn2-c2ccc3c(c2)OCCO3)c1,50.1
3,COCCC(=O)Nc1cnn(COc2ccc(F)cc2Cl)c1,50.4
4,c1cc(CN2CCCCC2c2ccc(Nc3cnccn3)nc2)ccn1 (stereo not drawn),43.1
5,CC(=O)N1CCN([C@@H]2CCC[C@@H](NC(=O)c3cccnc3)[C@H]2O)CC1,8.53
6,COCCn1ccc2cc(NC(C)=O)ccc21,18.2
7,O=C(CNc1ccc(OC2CCOC2)cc1)NCc1ccc(F)cc1 (stereo not drawn),-68.6
8,CCN(CC)C(=O)Cn1ccc2cc(NC(=O)NC3CC3)ccc21,-22.91
9,CC(C)CNC(=O)c1nc(COc2ccc3c(c2)OCO3)no1,57.7
10,Cc1ncnc2c1CCN(C(=O)N(C)C)CC2,80.1
11,CC(C)c1ccc(CNC(c2ccc(F)cn2)C(C)C)cc1 (stereo not drawn),48.9
12,N#Cc1cccc(N2CCC(CO)(CCc3ccccc3)CC2)n1,51.7
13,COc1cc(C(=O)NCC2(N(C)C)CCN(C)CC2)c2ccccc2n1,68.4
14,CC(=O)N1CCC(c2nccnc2C)CC1,-16.1
15,CN(C)C(=O)[C@H]1C[C@H]2CN(S(=O)(=O)Cc3ccccc3)C[C@@H]1O2,19.9
16,Oc1nc(N2CCCC2)nc2nccc(-c3ccccn3)c12,-13
17,CCN(Cc1ccccc1)C(=O)CN1CCOC(Cn2cncn2)C1 (stereo not drawn),-122
18,CC1COCCN1C(=O)c1ccc(=O)n(CCOc2ccccc2)n1 (stereo not drawn),4.41
19,CCn1cnnc1CNC(=O)N1CCN(c2ccc(OC)cc2)CC1,36.1
20,COc1c(CNCc2cccnc2N2CCOCC2)c(C)nn1C,-7.7
21,CNC(=O)c1ccc(C2CN(Cc3ccc(F)cc3)CCO2)nc1 (stereo not drawn),2.55
